The values below come from PubChem BioAssay (NCATS).

Structures are written as SMILES. “And” between values parts separate entries of the source, which are not always exact repeats. Identical values can stand only once. Records with an inconclusive call do not appear. Some structures have more than one record in an assay (separate samples or runs), and their calls can disagree. The source made the active and inactive calls. Unless noted, the call rests on the fitted dose curve; in most records, active means well fitted curve in the direction sought with a large enough effect; inconclusive means small, poorly fitted or top-dose-only effect, or another doubt; inactive means no such curve, though single readings can be large; an effect the other way counts as inactive or inconclusive.

In assay [1] the target is Guanine nucleotide-binding protein G(i) subunit alpha-1 (Homo sapiens) (UniProt P63096). As to the kind of experiment: qHTS Assay for Inhibitors of RGS12 GoLoco Motif Activity (Green Fluorophore) (AID 879). Further: potency means the concentration at half of the fitted maximal effect. In outline: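 Fluorescence polarization assay: 50 nM Gαi1 with 10 nM FITC-labeled RGS12 GoLoco peptide in 10 mM Tris pH 7.5, 150 mM NaCl, 0.1 mM GDP, 0.05% NP40, 10 min at room temperature with compound.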
Chain of Guanine nucleotide-binding protein G(i) subunit alpha-1 (Homo sapiens) (P63096 whole entry, looked up): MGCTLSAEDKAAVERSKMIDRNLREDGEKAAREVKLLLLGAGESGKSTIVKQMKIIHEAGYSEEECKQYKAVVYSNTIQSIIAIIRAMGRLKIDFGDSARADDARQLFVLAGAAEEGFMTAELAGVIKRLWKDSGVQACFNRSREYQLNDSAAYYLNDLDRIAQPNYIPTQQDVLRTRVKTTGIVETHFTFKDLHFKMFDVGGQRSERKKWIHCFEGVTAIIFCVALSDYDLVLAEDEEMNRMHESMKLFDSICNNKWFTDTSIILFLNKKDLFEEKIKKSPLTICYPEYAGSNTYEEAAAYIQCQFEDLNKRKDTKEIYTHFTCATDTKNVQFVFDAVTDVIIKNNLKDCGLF
A general note: In qHTS, concentration-response curves come from the screen itself.

Assay [2] concerns the target Cytochrome P450 2C9 (Homo sapiens) (UniProt P11712). The assay can be described thus: qHTS Assay for Inhibitors and Substrates of Cytochrome P450 2C9 (AID 883). Further: nearly all actives have a fitted effect of over 60% in size. Further: potency means the concentration at half of the fitted maximal effect. In outline:
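Turnover of Luciferin-H (100uM, KM) by 10nM human CYP2C9 was measured over 60 min at 37C with NADPH regeneration; inhibitors and some substrates reduce luminescence. Data normalized to sulphaphenazole 57uM.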

Assay [3] concerns the target Cytochrome P450 3A4 (Homo sapiens) (UniProt P08684). As to the kind of experiment: qHTS Assay for Inhibitors and Substrates of Cytochrome P450 3A4 (AID 884). Further: nearly all actives have a fitted effect of over 50% in size. Further: potency means the concentration at half of the fitted maximal effect. In outline:
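20 nM human CYP3A4 with 25 uM Luciferin-PPXE (at KM) in 200 mM KPO4, preincubated 10 min with compound; NADPH regeneration started a 60 min RT reaction. Luciferin detected by luminescence, normalized to 57 uM ketoconazole as full inhibition.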

Assay [4] shares this target. The assay can be described thus: qHTS Assay for Activators of Cytochrome P450 3A4 (AID 885). Further: nearly all actives have a fitted effect of over 65% in size. In outline: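 Steps: enzyme/substrate mix dispensed; compound added, 10 min RT; NADPH regeneration solution added, 60 min RT; luciferin detection buffer stops reaction; 20 min later luminescence measured.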
Assay [5] has as its target Cytochrome P450 2D6 (Homo sapiens) (UniProt P10635). As to the kind of experiment: qHTS Assay for Inhibitors and Substrates of Cytochrome P450 2D6 (AID 891). Further: nearly all actives have a fitted effect of over 60% in size. Further: potency means the concentration at half of the fitted maximal effect. In outline:
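Human CYP2D6 (5 nM) with 30 uM Luciferin-ME EGE (at Km) in 100 mM KPO4, compound preincubated 10 min, then NADPH regeneration system for 60 min at room temperature. Luciferin read by luminescence; normalized to 1.43 uM quinidine.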

Assay [6] in a line: qHTS Assay for Identification of Small Molecule Antagonists for NFkB Signaling Pathway (AID 895; active means well fitted inhibition curve with a large enough effect in the signal ratio, with a control signal flat, not every such curve was filed as active; the % refers to the signal ratio; further: potency means the concentration at half of the fitted maximal effect). An outline of the steps:
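Beta-lactamase reporter read-out (460 and 530 nm emission ratio, 405 nm excitation, 2 hrs substrate loading RT) after 5 hr stimulation with 10 pM TNF alpha in compound-treated NFkB-bla ME-180 cells in low-serum medium.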

For assay [7], the target named is Muscarinic acetylcholine receptor M1 (Rattus norvegicus) (UniProt P08482). As to the kind of experiment: qHTS Assay for Antagonists of Acetylcholine Muscarinic M1 Receptor: Measurement of IP-One Response (AID 944). Further: nearly all actives have a fitted effect of over 75% in size. In outline:
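CHO cells stably expressing rat M1, pretreated 10 min with compound, then stimulated 30 min with carbachol at EC80 (200 nM) in LiCl-containing buffer pH 7.4; IP1 accumulation read by HTRF competition (665/620 nm).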

Assay [8] in a line: qHTS Assay for Identification of Small Molecule Antagonists for Thrombopoietin (TPO) Signaling Pathway (AID 918). Further: potency means the concentration at half of the fitted maximal effect; nearly all actives have a fitted effect of over 60% in size. Particulars: TPO-dependent cell signaling reporter, antagonist mode. In outline:
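Murine Ba/F3 cells expressing human TPO receptor and a Glycoprotein IIb promoter-luciferase reporter, IL-3-starved overnight, treated with compound plus TPO at EC50 (26 pM final). After 24 h at 37 C, luminescence read to detect inhibitors.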

Assay [9] is described as follows: qHTS Assay for Identification of Small Molecule Agonists for Thrombopoietin (TPO) Signaling Pathway (AID 917). In outline: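 We measured Glycoprotein IIb promoter–luciferase output in IL-3-starved Ba/F3 murine cells expressing the human TPO receptor after 24 hrs at 37 C with compounds and 26 pM TPO.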
Assay [10] deals with Muscarinic acetylcholine receptor M1 (Rattus norvegicus) (UniProt P08482). The assay can be described thus: qHTS Assay for Antagonists of Acetylcholine Muscarinic M1 Receptor: Kinetic Measurement of Intracellular Calcium Response (AID 943). Further: series mostly up to about 35 µM; nearly all actives have a fitted effect of over 75% in size. In outline:
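CHO cells expressing rat M1 receptor, Fluo-4 loaded, preincubated 10 min with compound, then stimulated with EC80 carbachol (100 nM final). Kinetic calcium fluorescence over 4 min; response taken as peak over basal signal.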

The target in assay [11] is Cytochrome P450 2C19 (Homo sapiens) (UniProt P33261). The assay can be described thus: qHTS Assay for Inhibitors and Substrates of Cytochrome P450 2C19 (AID 899). Further: nearly all actives have a fitted effect of over 60% in size. Further: potency means the concentration at half of the fitted maximal effect. An outline of the steps:
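Reactions contain 5nM enzyme, 10uM Luciferin-H EGE (KM) and 50mM KPO4; compound preincubates 10 min at 37C, NADPH regeneration starts turnover for 60 min. Luminescence after detection reagent gives activity.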

Assay [12] can be described thus: Confirmation and Secondary Assay for Modulators of Hemoglobin Beta Chain Splicing at IVS2 654 locus (AID 910).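 Further: HeLa cells stably carrying EGFP split by mutant beta-globin IVS2-654 intron; per-well total GFP intensity by laser scanning cytometry after 2-day treatment.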 An outline of the steps: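 Readout: per-well total peak green fluorescence (488 nm ex, 500–520 nm em) from objects 5–250 µm, reflecting correct splicing of an EGFP-654 reporter. Compounds were applied for 2 days at 37 °C to overnight-plated HeLa EGFP-654 cells; controls were DMSO and 500 nM IVS2-654 PNA.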

Assay [13] in a line: Confirmation and Secondary Assay for Modulators of Hemoglobin Beta Chain Splicing at IVS2 705 locus (AID 930).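 Further: HeLa cells stably expressing the EGFP-705 splicing reporter; GFP fluorescence per well restored by corrected splicing of the IVS2-705 intron in EGFP; series mostly up to about 46 µM.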 In outline: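 Fluorescence gain (488 nm laser, 500-520 nm PMT) reflects restored correct splicing of a mutant IVS2-705 intron inside EGFP in stably transfected HeLa cells after 2-day compound treatment.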
Assay [14] in a line: Cellular Toxicity (caspase-3) H-4-II-E (AID 663).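 Further: cells exposed to compound for 16 hr before readout.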 In outline:
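Apoptosis induction is scored as increased luminescence from caspase 3/7 substrate cleavage in rat hepatoma H-4-II-E cells exposed to compound for 16 hr. Activity is scaled between DMSO and 100 uM tamoxifen.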

A short description of assay [15]: Cellular Toxicity (caspase-3) Hek293 (AID 664).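 Further: cells exposed to compound for 16 h at 37 °C before readout.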 In outline:
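HEK293 cells in complete medium treated 16 h at 37 °C, then Caspase-Glo 3/7 luminescence read after 20 min at room temperature. Normalized to DMSO and 100 uM tamoxifen; AC50 from Hill fit of concentration-response.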

Assay [16] is described as follows: Cellular Toxicity (caspase-3) N2a (AID 665).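 Further: compound exposure lasted 16 h at 37 °C before readout.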 An outline of the steps:
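Mouse N2a neuroblastoma cells, 1500 per well, treated 16 h at 37 °C in complete medium; caspase-3/7 activity by Caspase-Glo luminescence after 1 h. Normalized to DMSO and 10 uM staurosporine; AC50 from Hill fits.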

Assay [17] in a line: Cellular Toxicity (caspase-3) NIH 3T3 (AID 666).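 Further: caspase signal read after 16 h compound exposure.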 In outline: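 Mouse NIH 3T3 fibroblasts (1000/well) treated 16 h at 37 C; caspase-3/7 activity measured by Caspase-Glo 3/7 luminescence after 20 min. Normalized to DMSO and 100 uM tamoxifen; AC50 from Hill fits.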
Assay [18] can be described thus: Cellular Toxicity (caspase-3) Renal Proximal Tubule (AID 667).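 Further: cells exposed to compound for 16 hours at 37 °C before detection.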 An outline of the steps: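 In qHTS format, rat primary proximal tubule cells seeded at 1000 per well are exposed to compounds for 16 hours at 37 °C. An increase in Caspase-Glo 3/7 luminescence indicates caspase activation.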
Assay [19] can be described thus: Cell Viability - LYMP2-001 (AID 921). Further: series mostly up to about 92 µM; nearly all actives have a fitted effect of over 70% in size. In outline: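 qHTS, 1536-well; lymphoblastoid cells, 24 hr compound, 37 C; ATP by CellTiter-Glo, 30 min RT; luminescence; Hill-fit AC50.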

Chain of Muscarinic acetylcholine receptor M1 (Rattus norvegicus) (P08482 whole entry, looked up): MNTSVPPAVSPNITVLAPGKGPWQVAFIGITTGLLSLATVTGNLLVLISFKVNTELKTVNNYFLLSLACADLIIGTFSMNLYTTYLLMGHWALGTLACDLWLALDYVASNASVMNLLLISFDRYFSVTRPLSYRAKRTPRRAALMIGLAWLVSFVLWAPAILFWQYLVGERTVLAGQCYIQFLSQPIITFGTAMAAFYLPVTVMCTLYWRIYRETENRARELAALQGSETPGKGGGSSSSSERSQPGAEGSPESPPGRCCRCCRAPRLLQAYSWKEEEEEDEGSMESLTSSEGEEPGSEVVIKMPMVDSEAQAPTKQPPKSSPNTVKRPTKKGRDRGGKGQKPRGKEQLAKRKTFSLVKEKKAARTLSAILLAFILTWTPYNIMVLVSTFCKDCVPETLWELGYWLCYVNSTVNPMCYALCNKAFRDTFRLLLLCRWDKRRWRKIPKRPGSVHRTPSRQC
Chain of Cytochrome P450 3A4 (Homo sapiens) (P08684 whole entry, looked up): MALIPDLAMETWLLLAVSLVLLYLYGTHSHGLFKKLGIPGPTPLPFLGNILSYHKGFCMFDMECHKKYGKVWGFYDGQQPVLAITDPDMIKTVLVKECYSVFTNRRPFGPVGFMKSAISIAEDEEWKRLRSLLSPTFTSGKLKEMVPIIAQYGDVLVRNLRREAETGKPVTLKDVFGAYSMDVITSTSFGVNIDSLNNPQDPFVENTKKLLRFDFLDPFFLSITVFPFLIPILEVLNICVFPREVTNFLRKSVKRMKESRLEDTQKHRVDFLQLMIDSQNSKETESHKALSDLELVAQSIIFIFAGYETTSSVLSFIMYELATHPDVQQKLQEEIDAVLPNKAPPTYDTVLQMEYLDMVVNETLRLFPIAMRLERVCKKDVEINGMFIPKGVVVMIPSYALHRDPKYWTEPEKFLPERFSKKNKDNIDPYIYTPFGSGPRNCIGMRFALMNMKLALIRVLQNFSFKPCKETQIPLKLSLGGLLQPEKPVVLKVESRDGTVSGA
Chain of Cytochrome P450 2C19 (Homo sapiens) (P33261 whole entry, looked up): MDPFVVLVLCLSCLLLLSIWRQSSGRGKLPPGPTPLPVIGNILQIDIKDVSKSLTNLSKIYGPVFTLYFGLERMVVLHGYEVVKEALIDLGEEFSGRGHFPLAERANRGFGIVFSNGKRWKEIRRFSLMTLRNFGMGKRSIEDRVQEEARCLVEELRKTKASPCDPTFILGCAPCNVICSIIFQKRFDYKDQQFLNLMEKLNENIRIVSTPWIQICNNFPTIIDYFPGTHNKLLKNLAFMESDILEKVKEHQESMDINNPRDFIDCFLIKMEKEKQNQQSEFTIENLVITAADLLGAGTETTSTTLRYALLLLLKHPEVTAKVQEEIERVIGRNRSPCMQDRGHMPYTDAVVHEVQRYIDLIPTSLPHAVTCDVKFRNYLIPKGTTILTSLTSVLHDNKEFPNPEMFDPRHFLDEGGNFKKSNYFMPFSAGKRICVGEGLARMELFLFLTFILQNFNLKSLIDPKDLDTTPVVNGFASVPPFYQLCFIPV
Chain of Cytochrome P450 2D6 (Homo sapiens) (P10635 whole entry, looked up): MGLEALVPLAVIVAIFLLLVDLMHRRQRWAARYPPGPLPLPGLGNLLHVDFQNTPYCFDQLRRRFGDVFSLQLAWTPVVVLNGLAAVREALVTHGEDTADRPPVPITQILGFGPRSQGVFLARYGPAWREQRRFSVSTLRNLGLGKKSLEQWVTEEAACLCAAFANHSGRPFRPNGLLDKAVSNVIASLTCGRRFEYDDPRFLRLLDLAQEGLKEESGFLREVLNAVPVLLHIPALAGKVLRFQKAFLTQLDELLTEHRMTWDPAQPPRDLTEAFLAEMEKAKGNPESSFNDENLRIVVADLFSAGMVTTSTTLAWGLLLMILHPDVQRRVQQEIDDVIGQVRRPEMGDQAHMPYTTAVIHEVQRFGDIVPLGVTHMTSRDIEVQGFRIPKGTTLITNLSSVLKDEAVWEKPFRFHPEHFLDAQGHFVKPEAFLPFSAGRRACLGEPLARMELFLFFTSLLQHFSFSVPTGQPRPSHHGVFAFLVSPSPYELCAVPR
Chain of Cytochrome P450 2C9 (Homo sapiens) (P11712 whole entry, looked up): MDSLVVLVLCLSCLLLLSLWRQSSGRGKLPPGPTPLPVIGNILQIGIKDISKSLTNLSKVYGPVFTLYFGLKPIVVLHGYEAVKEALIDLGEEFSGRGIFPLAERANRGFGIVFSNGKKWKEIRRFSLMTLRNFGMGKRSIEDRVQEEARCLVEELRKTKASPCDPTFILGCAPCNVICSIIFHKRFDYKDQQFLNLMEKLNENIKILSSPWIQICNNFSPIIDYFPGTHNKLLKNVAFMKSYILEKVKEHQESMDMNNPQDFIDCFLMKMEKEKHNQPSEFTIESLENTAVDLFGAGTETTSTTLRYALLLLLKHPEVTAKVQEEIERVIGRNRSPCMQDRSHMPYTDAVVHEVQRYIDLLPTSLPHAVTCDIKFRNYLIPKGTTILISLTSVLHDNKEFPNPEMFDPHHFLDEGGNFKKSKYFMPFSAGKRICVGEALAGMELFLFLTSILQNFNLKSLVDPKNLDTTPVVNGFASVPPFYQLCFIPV

In the case of `Cc1nc(N=Nc2cc(S(=O)(=O)O)c3cc([N+](=O)[O-])cc(S(=O)(=O)O)c3c2)c(COP(=O)(O)O)c(C=O)c1O`, the Potency result in [1], in assay [2], in [3], in assay [4], in [5] and in assay [6] was “inactive” throughout. Besides, the Potency result in assay [7] was “inactive”.

Consider `COc1ccc(NC(=O)c2ccc(-c3ccc(-c4noc(C)n4)cc3C)cc2)cc1N1CCN(C)CC1`, for which the Potency entry in assay [1] and in assay [3] was “inactive” in each case. In addition, the Potency in assay [2] is 7.94 µM (active); in assay [8], 10 µM (active).

As to `Oc1ccc(Cn2cc[nH]c2=S)cc1`, the Potency result in assay [1], in [2], in [4], in [9], in [10] and in assay [7] was “inactive” in each case.

In the case of `NC(N)=NC(N)=Nc1ccccc1`, the Potency result in [1], in assay [2], in assay [3], in assay [5], in assay [11] and in assay [12] was “inactive” in each case. For the same molecule, the Potency result in assay [9], in assay [10] and in [7] was “inactive” each time. The molecule was classed as inactive in assay [13].

As to `NC(=O)c1ccccc1`, the outcome in assay [14], in assay [15], in assay [16], in assay [17], in assay [18] and in assay [19] was inactive. Also, the Potency entry in assay [1], in assay [2], in assay [4], in assay [5], in assay [6] and in assay [11] was “inactive” in each case. The Potency result in assay [9], in assay [10] and in assay [7] was “inactive” throughout.

`N=C(N)c1ccc(N)cc1`: the Potency entry in assay [1] is “inactive”.

For the molecule `O=C(O)c1ccccc1Nc1cccc(OCc2ccc3ccccc3n2)c1`, the Potency result in assay [1], in assay [4], in [10] and in [7] was “inactive” throughout. For the same molecule, the Potency in [2] was 31.6 µM (active); in assay [3], 1.58 µM (active); in [5] it was “inactive and 7.94 µM (active)”; in assay [11] it was “inactive and 5.01 µM (active)”.

Regarding `NC(N)=NC(N)=Nc1cccc(Cl)c1`, the Potency entry in [1], in assay [2], in [3], in assay [4] and in assay [7] was “inactive” throughout.

For `O=C(O)c1cc2cc(F)ccc2[nH]1`, the Potency entry in assay [1], in assay [2], in assay [3], in assay [5], in assay [11] and in assay [12] was “inactive” in each case. The Potency result in assay [9], in [10] and in [7] was “inactive” in each case. For the same molecule, the outcome in [13] was inactive.

For `O=c1onc2cnc3ccccc3n12`, the Potency entry in [1], in assay [2], in assay [4], in assay [5], in [11] and in assay [9] was “inactive” throughout. In addition, the Potency entry in [7] is “inactive”. The Potency in assay [3] was 10 µM (active); in assay [6], 5.62 µM (active).

In the case of `COCc1nc2c([nH]1)c(=O)n(C)c(=O)n2CC(C)C`, the Potency result in [1], in assay [2], in assay [4], in [5], in assay [11] and in assay [9] was “inactive” throughout. Further, the Potency entry in [10] and in assay [7] was “inactive” in each case.

As for `NCCS(=O)O`, the Potency result in assay [1], in assay [2], in assay [5], in [6], in assay [11] and in assay [9] was “inactive” throughout. In addition, the Potency result in assay [10] and in assay [7] was “inactive” in each case.

Regarding `CC(=O)C(C)=O`, the result in assay [14], in [15], in [16], in assay [17], in assay [18] and in assay [19] was inactive. The Potency result in assay [1], in assay [2], in [3], in [5], in [6] and in [11] was “inactive” in each case. Also, the Potency entry in assay [7] was “inactive”.

For `O=c1[nH]ccc2c(O)cccc12`, the Potency result in [1], in assay [2], in assay [4], in assay [6], in assay [9] and in [10] was “inactive” in each case. The Potency result in assay [7] was “inactive”.

For the molecule `O=[N+]([O-])c1cccc2c(Br)[nH]nc12`, the Potency result in [1], in assay [2], in [4], in assay [12] and in assay [9] was “inactive” each time. For the same molecule, the outcome in [13] was inactive.

As for `O=S(=O)(c1cccc2c(Cl)cccc12)N1CCCNCC1`, the Potency result in [1], in assay [2], in [4], in assay [9] and in [7] was “inactive” in each case. Also, the Potency in [3] was 5.01 µM (active) and 3.98 µM (active).

`CCCCCCN(CCCCCC)C(=O)Cc1c(-c2ccc(F)cc2)[nH]c2ccccc12`: the Potency entry in [1], in assay [2], in assay [4], in [5], in assay [6] and in [7] was “inactive” throughout. In addition, the values for the Potency in [3] and in [11] were 2.51 µM (active) and 3.98 µM (active), respectively.

In the case of `N[C@H](C(=O)O)c1cc(O)cc(O)c1`, the Potency entry in [1], in [2], in [4], in [5], in [6] and in assay [11] was “inactive” each time. In addition, the Potency result in [9], in assay [10] and in assay [7] was “inactive” throughout.

Take `Nc1ccc2c3c(cccc13)C(=O)NC2=O`: the Potency in assay [1] was 0.794 µM (active). Also, the Potency entry in [2], in assay [4] and in assay [9] was “inactive” each time.

In the case of `N=C(N)c1ccc(OCCCCCOc2ccc(C(=N)N)cc2)cc1` (tested in a mixture with another compound), the Potency result in assay [1] is “inactive”.

`CNC(=O)c1cc2c(cn1)[nH]c1ccccc12`: the Potency result in [1], in assay [2], in [4], in assay [5], in assay [11] and in [10] was “inactive” throughout. In addition, in [7], the Potency entry is “inactive”.

Regarding `CNc1cc(NS(=O)(=O)c2ccc(N)cc2)nc(NC)n1`, the Potency result in [1], in [4], in assay [6], in assay [11], in assay [9] and in [10] was “inactive” each time. In addition, the Potency is 2 µM (active) in [2] and 0.794 µM (active) in assay [3].

Regarding `CCCCCCCC/C=C\CCCCCCCC(=O)NCCc1ccc(O)c(O)c1`, the Potency entry in assay [1], in [4], in [10] and in assay [7] was “inactive” each time. Also, the Potency in assay [2] was 1.58 µM (active); in assay [3] it was 3.16 µM (active).
